From PubChem BioAssay (EPA / NIEHS)
The source made the active and inactive calls. How the source made its calls: active means hit-call score of the fitted dose curve at least 0.9, where 1 is the maximum; inactive means score below 0.9.

Legend:
[1] = ATG_CRE_CIS: Attagene CIS-FACTORIAL HepG2 Assay for human cAMP Responsive Element (CRE) binding protein 3 (AID 2282926); conditions: HepG2 CRE cis-reporter, Attagene multiplexed mRNA; actives raise or lower the signal
Outline: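 HepG2 cells transiently transfected with cis-element-driven multiple reporter transcription units; CRE reporter mRNA measured 24 h after dosing by RT-PCR, 6-FAM labelling, HpaI digestion and capillary electrophoresis. Bidirectional fit versus DMSO baseline.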

[2] = target: CCAAT/enhancer-binding protein beta (Homo sapiens) (UniProt P17676); assay: ATG_C_EBP_CIS: Attagene CIS-FACTORIAL HepG2 Assay for human CCAAT/Enhancer Binding Protein (C/EBP) beta (AID 2282927); conditions: HepG2 Attagene cis-factorial transcription factor reporter; actives raise or lower the signal
Sequence of CCAAT/enhancer-binding protein beta (Homo sapiens) (P17676 whole entry, looked up): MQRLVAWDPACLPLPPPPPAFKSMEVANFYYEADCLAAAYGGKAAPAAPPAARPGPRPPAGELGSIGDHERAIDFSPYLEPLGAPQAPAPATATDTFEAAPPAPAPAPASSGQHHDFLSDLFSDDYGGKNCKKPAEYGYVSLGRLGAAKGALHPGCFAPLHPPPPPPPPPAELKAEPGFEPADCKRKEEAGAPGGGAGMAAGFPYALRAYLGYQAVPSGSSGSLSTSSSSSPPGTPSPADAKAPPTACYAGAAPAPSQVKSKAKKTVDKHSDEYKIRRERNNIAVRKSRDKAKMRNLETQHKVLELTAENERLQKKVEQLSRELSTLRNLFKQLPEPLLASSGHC
Outline: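 Transiently transfected HepG2 (MRTU library, endogenous TF-driven promoters); 24 h dosing; total RNA → oligo(dT) RT → PCR → 6-FAM primer extension → HpaI digest → CE; fit bidirectionally vs DMSO.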

[3] = ATG_CMV_CIS: Attagene CIS-FACTORIAL HepG2 Assay for human CMV (Internal Marker) (AID 2282928); conditions: HepG2 CMV promoter reporter, transcription factor profiling; actives raise or lower the signal;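 further: endpoint acts as a background internal control marker rather than a target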
Outline: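 CMV internal-marker background readout in transiently transfected HepG2 cells bearing cis-regulated reporter units. Reporter mRNA is measured 24 h after dosing by RT-PCR and capillary electrophoresis, with bidirectional fitting against DMSO.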

[4] = ATG_DR4_LXR_CIS: Attagene CIS-FACTORIAL HepG2 Assay for human Liver X Receptor (LXR), DR4 submotif (AID 2282929); conditions: HepG2 Attagene DR4 cis-reporter, mRNA transcription; actives raise or lower the signal
Outline: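 Fluorescence intensity of labelled reporter cDNA fragments, separated by capillary electrophoresis, gives the signal. HepG2 cells bearing cis-regulated reporter constructs were treated 24 h; activity fitted bidirectionally relative to DMSO negative control.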

[5] = target: Aryl hydrocarbon receptor (Homo sapiens) (UniProt P35869); assay: ATG_Ahr_CIS: Attagene CIS-FACTORIAL HepG2 Assay for human Aryl Hydrocarbon Receptor (Ahr) (AID 2282930); conditions: HepG2 AhR cis-factorial reporter transcription; actives raise or lower the signal
Sequence of Aryl hydrocarbon receptor (Homo sapiens) (P35869 whole entry, looked up): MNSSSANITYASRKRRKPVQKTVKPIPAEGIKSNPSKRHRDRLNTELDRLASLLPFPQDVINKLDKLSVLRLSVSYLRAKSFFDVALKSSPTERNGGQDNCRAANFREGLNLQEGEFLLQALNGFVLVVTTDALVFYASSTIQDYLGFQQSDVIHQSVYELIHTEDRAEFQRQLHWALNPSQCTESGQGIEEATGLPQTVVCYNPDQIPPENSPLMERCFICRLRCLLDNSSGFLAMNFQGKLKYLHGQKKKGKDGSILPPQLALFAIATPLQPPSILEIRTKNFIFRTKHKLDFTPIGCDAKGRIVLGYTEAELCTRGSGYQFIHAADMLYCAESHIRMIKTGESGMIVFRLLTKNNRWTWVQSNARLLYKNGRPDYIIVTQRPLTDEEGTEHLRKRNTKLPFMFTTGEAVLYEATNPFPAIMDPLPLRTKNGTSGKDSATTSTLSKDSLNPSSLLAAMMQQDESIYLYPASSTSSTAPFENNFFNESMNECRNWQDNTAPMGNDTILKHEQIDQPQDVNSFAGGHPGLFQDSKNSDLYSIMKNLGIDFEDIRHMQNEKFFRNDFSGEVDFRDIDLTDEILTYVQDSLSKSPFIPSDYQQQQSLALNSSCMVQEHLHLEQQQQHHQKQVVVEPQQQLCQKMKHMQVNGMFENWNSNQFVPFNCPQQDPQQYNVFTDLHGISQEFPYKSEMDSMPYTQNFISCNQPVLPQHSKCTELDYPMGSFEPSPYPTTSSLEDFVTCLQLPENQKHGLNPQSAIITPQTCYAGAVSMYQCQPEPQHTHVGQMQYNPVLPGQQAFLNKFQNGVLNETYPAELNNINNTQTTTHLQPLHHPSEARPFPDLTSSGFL
Outline: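 Read-out: reporter mRNA quantified by RT-PCR with fluorescent primer extension and capillary electrophoresis. Human HepG2 liver cells carried transfected cis-promoter reporter units and were exposed to chemical for 24 h; gain or loss fitted relative to DMSO.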

[6] = ATG_AP_1_CIS: Attagene CIS-FACTORIAL HepG2 Assay for human Activator Protein 1 (AP-1) (AID 2282931); conditions: HepG2 Attagene cis-factorial AP-1 reporter mRNA; actives raise or lower the signal
Outline: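 Multiplexed HepG2 reporter assay, 24 h dosing. mRNA induction detected by RT-PCR plus capillary electrophoresis. Activity fitted in both directions against DMSO.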

[7] = ATG_AP_2_CIS: Attagene CIS-FACTORIAL HepG2 Assay for human Activator Protein 2 (AP-2) (AID 2282932); conditions: HepG2 AP-2 cis-reporter, Attagene transcription factor profiling; actives raise or lower the signal
Outline: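 HepG2 cells transiently transfected with cis-element reporter units and exposed for 24 h. Reporter mRNA measured by RT-PCR, FAM labelling, HpaI digestion and capillary electrophoresis. Changes in either direction fitted relative to DMSO.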

[8] = ATG_BRE_CIS: Attagene CIS-FACTORIAL HepG2 Assay for human Bone Morphogenetic Protein (BMP) Response Element (BRE) (AID 2282933); conditions: HepG2 BMP response element reporter, Attagene transcription factor profiling; actives raise or lower the signal
Outline: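 Endogenous transcription factor activity read in transiently transfected HepG2 cells after 24 h chemical exposure. Bidirectional curve fitting against DMSO; readout is reporter transcript level by RT-PCR with capillary electrophoresis of labelled products.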

[9] = target: Retinoic acid receptor alpha (Homo sapiens) (UniProt P10276); assay: ATG_DR5_RAR_CIS: Attagene CIS-FACTORIAL HepG2 Assay for human Retinoic Acid Receptor Alpha (RARE), DR5 submotif (AID 2282934); conditions: HepG2 Attagene cis-factorial RARE DR5 reporter, mRNA; actives raise or lower the signal;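 on AC50: reporter responds to endogenous RAR alpha beta and gamma in HepG2 not RARA alone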
Sequence of Retinoic acid receptor alpha (Homo sapiens) (P10276 whole entry, looked up): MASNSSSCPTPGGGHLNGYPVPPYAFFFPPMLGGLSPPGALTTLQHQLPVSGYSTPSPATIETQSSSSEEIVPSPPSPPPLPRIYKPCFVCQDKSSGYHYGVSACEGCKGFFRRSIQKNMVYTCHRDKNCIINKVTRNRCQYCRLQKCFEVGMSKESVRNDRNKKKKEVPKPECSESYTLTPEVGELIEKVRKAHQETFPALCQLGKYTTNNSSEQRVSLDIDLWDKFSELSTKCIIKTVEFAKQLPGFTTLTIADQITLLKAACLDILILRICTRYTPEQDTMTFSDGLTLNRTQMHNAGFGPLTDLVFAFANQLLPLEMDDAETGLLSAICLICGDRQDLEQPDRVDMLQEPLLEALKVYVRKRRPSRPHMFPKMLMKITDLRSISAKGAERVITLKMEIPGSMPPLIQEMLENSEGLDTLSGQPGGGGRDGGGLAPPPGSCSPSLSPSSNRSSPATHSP
Outline: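 Read-out: DR5-driven reporter transcript measured by RT-PCR, 6-FAM primer extension, HpaI digest and capillary electrophoresis. Human HepG2 liver cells carry transiently transfected cis-element reporter constructs; dosing lasts 24 h. Gain or loss of signal fitted against DMSO baseline.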

[10] = target: Transcription factor E2F1 (Homo sapiens) (UniProt Q01094); assay: ATG_E2F_CIS: Attagene CIS-FACTORIAL HepG2 Assay for human E2F Transcription Factor 1 (AID 2282935); conditions: HepG2 Attagene cis-reporter, E2F reporter RNA transcripts; actives raise or lower the signal
Sequence of Transcription factor E2F1 (Homo sapiens) (Q01094 whole entry, looked up): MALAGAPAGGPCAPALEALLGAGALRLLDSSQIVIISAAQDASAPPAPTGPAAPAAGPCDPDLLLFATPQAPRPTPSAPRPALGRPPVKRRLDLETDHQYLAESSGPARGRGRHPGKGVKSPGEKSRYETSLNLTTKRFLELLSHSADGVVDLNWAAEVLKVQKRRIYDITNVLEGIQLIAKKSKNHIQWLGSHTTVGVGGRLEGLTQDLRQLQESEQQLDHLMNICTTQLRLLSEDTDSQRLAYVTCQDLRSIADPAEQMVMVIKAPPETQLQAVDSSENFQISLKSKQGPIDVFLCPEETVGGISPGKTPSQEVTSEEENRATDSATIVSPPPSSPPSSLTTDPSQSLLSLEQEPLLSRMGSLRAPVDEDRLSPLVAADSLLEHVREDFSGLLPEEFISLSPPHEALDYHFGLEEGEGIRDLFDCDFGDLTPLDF
Outline: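 Endogenous E2F1 activity read through cis-promoter reporter units transfected into HepG2. After 24 h compound treatment, reporter mRNA measured by RT-PCR, HpaI digestion and capillary electrophoresis. Bidirectional fit versus DMSO.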

[11] = ATG_E_Box_CIS: Attagene CIS-FACTORIAL HepG2 Assay for human Enhancer Box (E-box) (AID 2282936); conditions: HepG2 E-box cis-reporter transcription, actives raise or lower the signal
Outline: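 HepG2 cells transiently transfected with multiplexed cis-element reporter units, dosed 24 h; reporter mRNA quantified by RT-PCR, 6-FAM labelling, HpaI digestion and capillary electrophoresis. E-box (USF1) signal fitted bidirectionally vs DMSO.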

[12] = ATG_M_61_CIS: Attagene CIS-FACTORIAL HepG2 Assay for M61 Transcription Factor (Internal Marker) (AID 2282937); conditions: HepG2 Attagene CIS-FACTORIAL M61 internal marker reporter; actives raise or lower the signal
Outline: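 Endogenous transcription factor activity in HepG2 is read through transiently transfected cis-element reporter units. After 24 h dosing, RNA undergoes reverse transcription, PCR and primer extension with 6-FAM before capillary electrophoresis; DMSO-referenced bidirectional fit.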

[13] = ATG_EGR_CIS: Attagene CIS-FACTORIAL HepG2 Assay for human Early Growth Response 1 (EGR1) (AID 2282938); conditions: HepG2 Attagene CIS-FACTORIAL EGR reporter mRNA; actives raise or lower the signal
Outline: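 Activity is taken as induction or loss of reporter mRNA versus DMSO, fitted bidirectionally. Transcripts from cis-regulated reporter units in transiently transfected HepG2 were measured after 24 h by RT-PCR with capillary electrophoresis.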

[14] = ATG_M_19_CIS: Attagene CIS-FACTORIAL HepG2 Assay for M19 Transcription Factor (Internal Marker) (AID 2282939); conditions: HepG2 Attagene CIS-FACTORIAL M19 internal marker reporter; actives raise or lower the signal
Outline: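 Internal marker readout, fitted in both directions against DMSO, from HepG2 cells carrying transfected cis-element reporter constructs; RT-PCR and capillary electrophoresis of reporter mRNA after 24 h exposure.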

[15] = ATG_Ets_CIS: Attagene CIS-FACTORIAL HepG2 Assay for human Erythroblast Transformation Specific (ETS) (AID 2282941); conditions: HepG2 ETS cis-reporter transcription, actives raise or lower the signal
Outline: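 HepG2 cells transfected with multiple cis-regulated reporter units measuring endogenous ETS-driven transcription, 24 h after dosing. Reporter mRNA quantified by RT-PCR with capillary electrophoresis; bidirectional fit relative to DMSO.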

[16] = target: Hepatocyte nuclear factor 3-beta (Homo sapiens) (UniProt Q9Y261); assay: ATG_FoxA2_CIS: Attagene CIS-FACTORIAL HepG2 Assay for human Forkhead box A2 (FOXA2) (AID 2282942); conditions: HepG2 cis-reporter transcription factor activity, 24 h; actives raise or lower the signal
Sequence of Hepatocyte nuclear factor 3-beta (Homo sapiens) (Q9Y261 whole entry, looked up): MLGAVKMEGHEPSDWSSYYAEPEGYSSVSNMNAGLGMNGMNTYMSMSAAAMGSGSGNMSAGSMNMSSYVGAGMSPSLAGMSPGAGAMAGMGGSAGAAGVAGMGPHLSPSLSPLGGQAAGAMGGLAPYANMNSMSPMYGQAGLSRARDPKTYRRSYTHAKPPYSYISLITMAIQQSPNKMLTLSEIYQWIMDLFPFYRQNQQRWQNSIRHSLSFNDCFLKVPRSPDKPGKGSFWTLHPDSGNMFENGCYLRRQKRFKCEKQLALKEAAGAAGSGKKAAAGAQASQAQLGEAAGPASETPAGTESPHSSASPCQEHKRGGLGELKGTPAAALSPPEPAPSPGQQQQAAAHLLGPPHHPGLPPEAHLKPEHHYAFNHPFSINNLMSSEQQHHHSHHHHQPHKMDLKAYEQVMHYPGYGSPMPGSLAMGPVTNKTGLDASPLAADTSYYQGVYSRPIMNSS
Outline: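 Reporter transcript induction is measured by fluorescence after capillary electrophoresis of RT-PCR products from HepG2 cells exposed 24 h. Cis-regulated reporter units report endogenous factor activity; curves fitted both directions against DMSO.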

[17] = ATG_FoxO_CIS: Attagene CIS-FACTORIAL HepG2 Assay for human Forkhead box O (FoxO) (AID 2282943); conditions: HepG2 Attagene cis-reporter, FoxO element, mRNA; actives raise or lower the signal
Outline: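 Read-out: fluorescence of 6-FAM-labelled reporter cDNA fragments resolved by capillary electrophoresis. Transiently transfected HepG2 cells were dosed for 24 h; activity fitted in both directions relative to DMSO controls.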

[18] = ATG_GATA_CIS: Attagene CIS-FACTORIAL HepG2 Assay for human GATA Binding Protein (AID 2282944); conditions: HepG2 GATA cis-element reporter, Attagene multiplex mRNA; actives raise or lower the signal
Outline: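 Reporter transcripts from a GATA cis-regulated unit, among multiplexed reporters in transfected HepG2 cells, were measured by RT-PCR with capillary electrophoresis after 24 h dosing. Induction or loss scored relative to DMSO.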

[19] = ATG_GLI_CIS: Attagene CIS-FACTORIAL HepG2 Assay for human Zinc Finger Protein GLI1 (AID 2282945); conditions: HepG2, Attagene cis-factorial reporter mRNA, GLI element; actives raise or lower the signal
Outline: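 Transiently transfected HepG2 cells report endogenous transcription factor activity via cis-element-driven reporter units. After 24 h compound exposure, reporter mRNA was measured by RT-PCR with capillary electrophoresis; bidirectional fitting against DMSO baseline.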

[20] = ATG_ERE_CIS: Attagene CIS-FACTORIAL HepG2 Assay for Estrogen Response Element (ERE) (AID 2282940); conditions: HepG2 ERE cis-reporter, Attagene RNA transcript; actives raise or lower the signal
Outline: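 After 24 h compound treatment, RNA from transfected HepG2 cells was reverse-transcribed, reporter cDNA PCR-amplified, FAM-labelled, HpaI-cut and resolved by capillary electrophoresis. ERE-driven cis reporter transcripts reflect endogenous factors; gain or loss scored against DMSO.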

Measured: AC50

N#CC(Br)(Br)C(N)=O
active: [5] 55.2 µM
not listed: [20]
inactive: all other assays above

COC(=O)Nc1nc2ccccc2[nH]1
active: [5] 13.3 µM
not listed: [20]
inactive: all other assays above

ClC1=C(Cl)C2(Cl)C3C(Cl)C=CC3C1(Cl)C2(Cl)Cl (stereo unspecified)
active: [3] 100 µM | [4] 40.1 µM | [6] 154 µM | [13] 132 µM | [20] 24.4 µM
inactive: all other assays above

c1ccc(C2CO2)cc1 (stereo unspecified)
not listed: [9] | [20]
inactive: all other assays above

CO[C@@H]1[C@H](OC(=O)NC(=O)CCl)CC[C@]2(CO2)[C@H]1[C@@]1(C)O[C@@H]1CC=C(C)C
active: [4] 10.2 µM | [15] 47.8 µM
not listed: [14]
inactive: all other assays above

CCOC(=O)[C@]1(c2ccccc2)Oc2ccccc2[C@@H]1N
active: [1] 20.3 µM | [2] 33 µM | [3] 33 µM | [4] 52.4 µM | [6] 40 µM | [7] 55.1 µM | [8] 22.5 µM | [9] 13.6 µM | [13] 33 µM | [17] 49.5 µM | [19] 59.5 µM
inactive: [5] | [10] | [11] | [12] | [15] | [16] | [18]

[O-][Cl+]O
not listed: [14]
inactive: all other assays above

CC(C)(C)C(O)(CCc1ccc(Cl)cc1)Cn1cncn1 (stereo unspecified)
active: [3] 122 µM | [4] 152 µM | [5] 52.3 µM | [6] 140 µM | [8] 147 µM
not listed: [14] | [20]
inactive: all other assays above

CCCCCCCCCCCCCN1CC(C)OC(C)C1 (stereo unspecified)
active: [3] 33.4 µM | [6] 50.9 µM | [8] 50 µM
not listed: [14]
inactive: all other assays above

CCCCCCCCn1sccc1=O
active: [1] 14.4 µM | [3] 19.1 µM | [8] 11.6 µM | [13] 18.2 µM | [15] 14.8 µM | [17] 18.3 µM | [18] 18.4 µM | [19] 16.9 µM
not listed: [9]
inactive: all other assays above

CC(C)N(Cc1ccccc1)C(=O)C(C)(C)C
not listed: [14] | [20]
inactive: all other assays above

Nc1ccc(Cl)cc1N
active: [3] 6.32 µM | [5] 0.431 µM | [6] 9.15 µM | [13] 28.2 µM
not listed: [14] | [20]
inactive: all other assays above

O=C(Oc1ccc(Br)cc1)N1CCN2CCC1CC2
not listed: [14]
inactive: all other assays above

OCCCl
not listed: [14] | [20]
inactive: all other assays above
